Reference: PubChem BioAssay AID588391 (Broad Institute, 2011)
The whole screen tested about 350,000 compounds, of which about 180 (0.051%) were called active.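 How the source made its calls: active means mean inhibition across replicates of 30% or more, whatever share of single replicates reach that level; inconclusive means mean inhibition below 30% while every single replicate reaches 30%; inactive means the rest.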 The entries come from a sample that favours actives as a whole.

target: Protein disulfide-isomerase (Homo sapiens) (UniProt P07237); assay: inhibitors of human PDI, primary screen, biochemical, turbidity, single point, plate reader (AID 588391); settings: PDI insulin aggregation turbidity, A650, 90 min; at 10 µM; active compounds read high;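 further: absorbance from insulin aggregation driven by PDI reduction with DTT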
Sequence (P07237 whole entry, looked up): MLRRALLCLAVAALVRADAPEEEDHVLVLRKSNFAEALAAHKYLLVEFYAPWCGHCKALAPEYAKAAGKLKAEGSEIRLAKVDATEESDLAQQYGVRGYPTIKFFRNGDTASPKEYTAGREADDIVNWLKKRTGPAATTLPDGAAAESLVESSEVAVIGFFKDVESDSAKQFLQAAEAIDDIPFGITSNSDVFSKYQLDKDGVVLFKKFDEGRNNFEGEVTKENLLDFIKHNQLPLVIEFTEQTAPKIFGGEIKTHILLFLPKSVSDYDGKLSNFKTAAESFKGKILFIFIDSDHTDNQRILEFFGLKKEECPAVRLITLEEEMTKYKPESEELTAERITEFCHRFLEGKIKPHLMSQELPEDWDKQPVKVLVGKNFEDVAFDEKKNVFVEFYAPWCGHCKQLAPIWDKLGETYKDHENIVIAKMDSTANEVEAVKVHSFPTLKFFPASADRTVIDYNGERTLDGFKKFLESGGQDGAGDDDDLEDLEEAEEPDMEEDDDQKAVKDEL

Structure (SMILES) | inhibition
CCCC(=O)N1CCC1(C)C(=O)Nc1ccc(-n2cncn2)cc1 (stereo not drawn) | 4.25% (inactive)
COc1ccc(OC)c(NC(=O)C2(C)CCN2C(=O)Cc2ccccc2)c1 (stereo not drawn) | 0.456% (inactive)
O=C(c1cc(C2CCCCN2S(=O)(=O)c2ccccc2)on1)N1CCOCC1 (stereo not drawn) | -7.54% (inactive)
O=C(NCc1cccnc1)c1ccc2nc([C@@H]3O[C@H](CO)[C@H](O)[C@H](O)[C@H]3O)[nH]c2c1 | -7.99% (inactive)
Cc1cccc(-c2cnc(C(O)c3cc(C)cc(C)c3)[nH]2)c1 (stereo not drawn) | 8.93% (inactive)
NC(Cc1ccc(F)cc1)c1csc(Nc2nncc3ccccc23)n1 (stereo not drawn) | -3.01% (inactive)
O=C(Nc1ccc(Cl)c(C(F)(F)F)c1)C1Cc2c(-c3ccccc3Oc3ccccc3)ccnc2O1 (stereo not drawn) | -5.07% (inactive)
Cc1nc2c(OCc3cccc(Cl)c3)cccn2c1N(C)CC1CC1 | 4.97% (inactive)
CC(C)(C)c1ccc(/C=C2\SC(=O)N=C2N)cc1 | 7.63% (inactive)
CCOc1cc(N2CCOCC2)c(OCC)cc1NC(=O)c1ccc(C)s1 | -4.12% (inactive)
O=C(/C=C/c1ccc(Cl)cc1)N1CCN(c2ccccc2[N+](=O)[O-])CC1 | -3.05% (inactive)
CN(C)CCNC(=O)c1ccc(-c2cn3c(-c4ccc(Oc5ccccc5)cc4)cnc3cn2)cc1 | -1.11% (inactive)
O=CNc1cc(-c2ccc(C(=O)N3CCOCC3)cc2)cn2c(-c3ccc(F)cc3)cnc12 | -18.3% (inactive)
Cc1cccnc1C(NC(=O)C1CCN(Cc2ccc(Cl)c(Cl)c2)CC1)c1ccc(Cl)cc1 (stereo not drawn) | -20.8% (inactive)
CCc1nc2ccc(C(=O)Nc3cc(-c4ccccc4)ccc3OC)cn2c1N(CC)CC(=O)N(C)C | -5.43% (inactive)
Cc1ccccc1Cn1c(C)c(C(=O)NCc2cccc(C(F)(F)F)c2)sc1=O | -0.337% (inactive)
CCCNC(=O)c1cc(C2CCCCN2S(=O)(=O)c2cn(C)cn2)on1 (stereo not drawn) | -5.28% (inactive)
CCNC(=O)C1(C)CCN(Cc2ccc(C(=O)OCC)o2)C1 (stereo not drawn) | 8.45% (inactive)
O=C(NCc1cccnc1)c1cc(C2CCCCN2C(=O)CCc2ccccc2)on1 (stereo not drawn) | 3.32% (inactive)
CC(=O)Nc1cccc(-c2cc(NC=O)c3ncc(-c4ccc(F)c(Cl)c4)n3c2)c1 | -0.607% (inactive)
CCCS(=O)(=O)NC(=O)C1(C)CCN(C(=O)c2sccc2C)C1 (stereo not drawn) | 4.32% (inactive)
CCNC(=O)C1CCCN(C(=O)c2cc(F)ccc2C)CC1 (stereo not drawn) | -2.55% (inactive)

Structure (SMILES) | inhibition
CC(C)Oc1cc(F)ccc1-c1cc(C(=O)Nc2cccc(Cl)c2)[nH]n1 | 12.1% (inactive)
COc1ccc(NC(=O)C2(C)Cc3c(-c4cccc(NC(C)=O)c4)ccnc3O2)cc1 (stereo not drawn) | -2.98% (inactive)
COc1ccc(-c2ccc(C(=O)NC(C)C)c3occc23)c(C)c1 | -1.92% (inactive)
O=C(CCc1n[nH]c(=O)[nH]c1=O)N/N=C/c1ccc(Br)o1 | 2.19% (inactive)
CCOC(=O)c1[nH]c2ccc(OC)cc2c1NC(=O)N1CCOCC1 | -4.02% (inactive)
CC(=O)Nc1cc(-c2ccc(N3CCN(C)CC3)cc2)cn2c(-c3ccc(F)cc3)cnc12 | 0.066% (inactive)
COc1ccccc1CNC(=O)c1cc(-c2cc(F)ccc2OC)n[nH]1 | -13.3% (inactive)
Cc1cc(C)n2nc(C(=O)NC(C)(C)C)nc2n1 | 0.598% (inactive)
Cc1ccc(CNC(=O)Nc2nnc([C@H]3C[C@H](O)[C@@H](CO)O3)s2)cc1 | -0.839% (inactive)
CC(=O)OC1CCC2C3CCC4=C(CC(F)C(=O)C4)C3CCC12C (stereo not drawn) | 70.6% (active)
Cc1nc(C(F)(F)F)ccc1C(=O)N1CCC1(C)C(=O)NS(=O)(=O)c1ccc(F)cc1F (stereo not drawn) | -2.79% (inactive)
COc1ccc(C(C)(NC(C)=O)c2nc(-c3ccc(S(C)(=O)=O)cc3)cs2)cc1 (stereo not drawn) | 4.43% (inactive)
CC(C)(C)CC(=O)Nc1nc(C(N)Cc2ccc(C(F)(F)F)cc2)cs1 (stereo not drawn) | -12.3% (inactive)
CCc1nc2ccc(C(=O)NC3CCN(Cc4ccccc4)CC3)cn2c1N(CC)CCOC | -3.56% (inactive)
Oc1cccc2cc(-c3ccncc3)cnc12 | -15.1% (inactive)
COc1ccc(CNC(=O)c2ccc(-c3cccnc3)c3ccoc23)cc1OC | -14.5% (inactive)
OC[C@H]1O[C@@H](c2nc(-c3nc(-c4ccc(F)cc4)no3)cs2)[C@H](O)[C@@H](O)[C@H]1O | 9.06% (inactive)
CC(C)Cc1ccc(-c2cc3nc(NCc4cccc(Cl)c4)ccn3n2)cc1 | -8.06% (inactive)
CCOc1cc(N2CCOCC2)c(OCC)cc1NC(=O)COC(=O)[C@H](Cc1c[nH]c2ccccc12)NC(C)=O | 44.5% (active)
COc1ccc(-c2cc3nc(NCCOc4ccccc4)ccn3n2)cc1 | 8.41% (inactive)
COc1ccc(CC(N)c2csc(NC(=O)Cc3ccccc3)n2)cc1 (stereo not drawn) | 8.14% (inactive)
O=C(NCc1ccco1)c1cccc(-c2ccc3nncn3c2)c1 | 3.75% (inactive)

Structure (SMILES) | inhibition
O=C(NCc1ccc(F)cc1)c1cc(C2CCCCN2C(=O)c2cccs2)on1 (stereo not drawn) | -0.163% (inactive)
Cc1ccc(Sc2ccc(NC(=O)c3ccc(F)cc3)cc2C#N)cc1 | 1.62% (inactive)
O=C(Nc1ccc(N2CCOCC2)cc1)c1cccc2c(-c3ccc(F)c(F)c3)coc12 | 6.12% (inactive)
COc1ccc(-c2cc(NC(C)=O)c3ncc(-c4cc(OC)c(OC)c(OC)c4)n3c2)cn1 | -21.1% (inactive)
CC=CCn1c(SCCCc2ccccc2)nc2c1c(=O)[nH]c(=O)n2C | 8.5% (inactive)
CCN(CC)C(=O)C1CCCN(Cc2cccc(Cl)c2)C1 (stereo not drawn) | -5.23% (inactive)
COc1ccc(-c2coc3c(C(=O)NC(C)C)cccc23)c(C)c1 | -1.08% (inactive)
CCOCCC(=O)Nc1ccc2c(c1)c(=O)n(C)n2-c1ccc2ccccc2c1 | -6.74% (inactive)
COc1ccc(-c2cc(NC=O)c3ncc(-c4cc(OC)c(OC)c(OC)c4)n3c2)c(OC)c1 | 2.23% (inactive)
CCc1nc2c(OCc3ccc(Cl)cc3Cl)cccn2c1N(C)C(=O)C(C)C | 1.84% (inactive)
COc1cccc(C(O)c2ncc(-c3ccc4ccccc4c3)[nH]2)c1 (stereo not drawn) | 7.38% (inactive)
CSc1ccc(CNC(=O)C2(C)CCCN2C)cc1 (stereo not drawn) | -9.77% (inactive)
CC(C)NC(=O)C1(C)CCCCCN1C(=O)c1ccc(-c2ccccc2)cc1 (stereo not drawn) | 0.373% (inactive)
O=C(O)c1ccccc1-c1cccc2nncn12 | 9.27% (inactive)
O=C1N=C(N2CCc3ccccc3C2)S/C1=C\c1ccc(O)cc1 | -5.75% (inactive)
O=C(Nc1nnc([C@H]2C[C@H](O)[C@@H](CO)O2)s1)c1cccc(Cl)c1 | 12.3% (inactive)
CS(=O)(=O)c1cccc(-c2ccc3nncn3c2)c1 | 1.16% (inactive)
Cc1nc2c(OCC(=O)C(C)(C)C)cccn2c1N(C)Cc1cccs1 | -1.4% (inactive)
CC1(Oc2ccccc2-c2ccno2)CCN(Cc2ccc(-c3ccccc3)o2)C1 (stereo not drawn) | 15.2% (inactive)
COc1cccc(-c2cc3nc(NCCOc4ccccc4Cl)n(C)c(=O)c3s2)c1 | -11.2% (inactive)
CCOC(=O)c1ccccc1NC(=O)COC(=O)C(Cc1c[nH]c2ccccc12)NC(C)=O (stereo not drawn) | 5.96% (inactive)
CC1(Cc2ccccc2C#N)C(=O)Nc2ccc(-c3ccc4[nH]ccc4c3)cc21 (stereo not drawn) | 7.54% (inactive)

Structure (SMILES) | inhibition
CCCNC(=O)C1(C)CCN(Cc2ccc(Cl)c(Cl)c2)C1 (stereo not drawn) | -7.24% (inactive)
NC(Cc1ccccc1)c1csc(Nc2cc(Oc3ccccc3)ncn2)n1 (stereo not drawn) | 0.811% (inactive)
CC1(C(=O)NCc2ccc3c(c2)OCO3)CCN1CCc1ccccc1 (stereo not drawn) | 3.4% (inactive)
CCc1ccc2c(c1)NC(=O)C2(C)Cc1ccc(OC(F)(F)F)cc1 (stereo not drawn) | 8.05% (inactive)
CC(C)Cn1cc(-c2cncc3nccn23)cn1 | -0.067% (inactive)
CCCNC(=O)C1(C)CCN1C(=O)Cc1ccc(-c2ccccc2)cc1 (stereo not drawn) | 12.7% (inactive)
CC1(C(=O)Nc2cccc(Oc3ccccc3)c2)CCN1Cc1ccccc1Cl (stereo not drawn) | 8.27% (inactive)
CC1(C(=O)NCc2ccc3c(c2)OCO3)CCN1C(=O)Cc1cccs1 (stereo not drawn) | -7.14% (inactive)
CC1(C(=O)NS(=O)(=O)c2cccc(OC(F)F)c2)CCN1C(=O)COc1ccc(Cl)cc1 (stereo not drawn) | -2.12% (inactive)
CC(=O)c1ccc(-c2cnc3c(NC=O)cc(-c4cccc(NS(C)(=O)=O)c4)cn23)cc1 | 16.7% (inactive)
COc1ccc(C(=O)N2CCCCC2c2cc(C(=O)Nc3ccccc3)no2)cc1 (stereo not drawn) | -4.91% (inactive)
COc1ccc(S(=O)(=O)NC(=O)C2(C)CCN2C(=O)c2ccccc2CCc2ccccc2)cc1 (stereo not drawn) | -21.5% (inactive)
OC(c1cc(Cl)cc(Cl)c1)c1ncc(-c2ccccc2C(F)(F)F)[nH]1 (stereo not drawn) | -0.656% (inactive)
CS(=O)(=O)/C(C#N)=C/c1cccn1S(=O)(=O)c1ccc([N+](=O)[O-])cc1 | 6.24% (inactive)
CC1(C(=O)NS(=O)(=O)c2cccc(OC(F)F)c2)CCN1C(=O)C1CC1 (stereo not drawn) | -4.8% (inactive)
COCCNC(=O)C1(C)CCCN(Cc2cccc(F)c2)C1 (stereo not drawn) | 1.38% (inactive)
CCCNC(=O)c1cc(C2CCCCN2C(=O)OC)on1 (stereo not drawn) | 5.56% (inactive)
CCc1nc2ccc(C(=O)Nc3ccc(OC)c(OC)c3)cn2c1N(C)C(=O)c1cccc(OC)c1 | 10.6% (inactive)
COc1ccccc1CNC(=O)c1cc(-c2cc(Cl)ccc2C)n[nH]1 | -1.01% (inactive)
CC1(C(=O)Nc2cccc3c2CCCC3)CCN1C(=O)CCc1ccc(Cl)cc1Cl (stereo not drawn) | -3.08% (inactive)
COc1cccc(-c2cnc(C(O)c3ccccc3OC)[nH]2)c1 (stereo not drawn) | 10.9% (inactive)
CCOC(=O)c1c(CN(C)C)n(-c2ccccc2)c2cc(Br)c(O)cc12 | 39.9% (active)
